This note sets out measurements from PubChem BioAssay (EPA / NIEHS).

SMILES strings stand for the structures. Calls of active or inactive are those of the source. Rule for the calls: active = hit-call score of the fitted dose curve at least 0.9, where 1 is the maximum; inactive = score below 0.9.

Conditions in all cases: mRNA level, 48 h; actives raise or lower the signal
Read-out in experiment [1]: Broad substrate specificity ATP-binding cassette transporter ABCG2 (Homo sapiens) (UniProt Q9UNQ0)
Briefly: LTEA_HepaRG_ABCG2: Life Technologies and Expression Analysis (LTEA) Assay for ABC Transporter (ABCG2) using HepaRG (AID 2283465). The gist of the method: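 ABCG2 transcript was quantified by TaqMan qRT-PCR against three housekeeping genes in HepaRG cells. Cells were treated in duplicate for 48 h across an 8-point half-log series up to 100 uM, with 0.5% DMSO vehicle. Gain or loss versus DMSO was fit.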

Read-out in experiment [2]: ATP-citrate lyase (ACLY), ACLY (gene 47)
The experiment can be described thus: LTEA_HepaRG_ACLY: Life Technologies and Expression Analysis (LTEA) Assay for ATP-citrate lyase (ACLY) using HepaRG (AID 2283466). The gist of the method:
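ACLY mRNA quantified by qRT-PCR on Fluidigm arrays against three housekeeping genes, after 48 h chemical treatment of HepaRG cells (top concentration 100 uM, half-log steps, 0.5% DMSO vehicle). Up- or down-regulation fitted relative to DMSO.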

Read-out in experiment [3]: Peroxisomal acyl-coenzyme A oxidase 1 (ACOX1) gene, ACOX1 (gene 51)
Briefly: LTEA_HepaRG_ACOX1: Life Technologies and Expression Analysis (LTEA) Assay for Peroxisomal acyl-coenzyme A oxidase 1 (ACOX1) gene using HepaRG (AID 2283467). The method in brief: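 ACOX1 transcript levels were quantified by TaqMan qRT-PCR against three housekeeping genes after 48 h chemical exposure of differentiated human HepaRG cells. Exposure used eight half-log steps topping at 100 uM, 0.5% DMSO vehicle, in duplicate. Bidirectional curve fits were made relative to DMSO.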

Read-out in experiment [4]: Alkaline Phosphatase, Placental (ALPP) gene, ALPP (gene 250)
Briefly: LTEA_HepaRG_ALPP: Life Technologies and Expression Analysis (LTEA) Assay for Alkaline Phosphatase, Placental (ALPP) gene using HepaRG (AID 2283468). The gist of the method:
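qRT-PCR readout of ALPP mRNA (Fluidigm TaqMan), normalized to ACTB/GAPDH/POLR2A, after 48 h chemical exposure of HepaRG cells; 8-point half-log series, top 100 uM, 0.5% DMSO vehicle. Bidirectional curve fit versus DMSO baseline.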

Read-out in experiment [5]: Bcl-2 (BAD) gene, BAD (gene 572)
Briefly: LTEA_HepaRG_BAD: Life Technologies and Expression Analysis (LTEA) Assay for Bcl-2 (BAD) gene using HepaRG (AID 2283469). The gist of the method: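 Read-out: qRT-PCR of BAD mRNA, normalized to three housekeeping genes. Human HepaRG cultures got 48 h chemical exposure in 0.5% DMSO, duplicate eight-point half-log series topping at 100 uM. Gain or loss of signal fitted versus DMSO vehicle.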

Read-out in experiment [6]: Bcl-2 (BAX) gene, BAX (gene 581)
Briefly: LTEA_HepaRG_BAX: Life Technologies and Expression Analysis (LTEA) Assay for Bcl-2 (BAX) gene using HepaRG (AID 2283470). The gist of the method:
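Cells were thawed, plated for 48 h, moved to serum-free induction medium and dosed for 48 h (highest concentration 100 uM, half-log steps, 0.5% DMSO). Total RNA was then analysed for BAX expression by qRT-PCR.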

Read-out in experiment [7]: adenosine kinase (ADK) gene, ADK (gene 132)
Briefly: LTEA_HepaRG_ADK: Life Technologies and Expression Analysis (LTEA) Assay for adenosine kinase (ADK) gene using HepaRG (AID 2283471). The method in brief: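 Read-out is ADK transcript level measured by qRT-PCR and normalised to three housekeeping genes. Cells are human HepaRG, dosed for 48 h at up to 100 uM in 0.5% DMSO. Gain or loss of signal is fitted against DMSO controls.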

Read-out in experiment [8]: Alpha-fetoprotein (AFP) gene, AFP (gene 174)
Briefly: LTEA_HepaRG_AFP: Life Technologies and Expression Analysis (LTEA) Assay for Alpha-fetoprotein (AFP) gene using HepaRG (AID 2283472). The gist of the method: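 Chemicals were tested on differentiated HepaRG cells for 48 hours at eight concentrations up to 100 uM, with 0.5% DMSO as vehicle. AFP expression was then quantified by qRT-PCR and analyzed for gain or loss relative to DMSO.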

Read-out in a further experiment: BCL2L11 (gene 10018)
Briefly: LTEA_HepaRG_BCL2L11: Life Technologies and Expression Analysis (LTEA) Assay for Bcl-2 (BCL2L11) gene using HepaRG (AID 2283473). The gist of the method:
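HepaRG, 48 h exposure, 8-pt half-log series from 100 uM in 0.5% DMSO, duplicates; qRT-PCR (Fluidigm TaqMan) for BCL2L11, housekeeping-normalized; bidirectional curve fit relative to DMSO baseline.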

Read-out in experiment [9]: Apolipoprotein A-V (APOA5) gene, APOA5 (gene 116519)
The experiment can be described thus: LTEA_HepaRG_APOA5: Life Technologies and Expression Analysis (LTEA) Assay for Apolipoprotein A-V (APOA5) gene using HepaRG (AID 2283474). The method in brief: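 HepaRG, 48 h chemical exposure in serum-free induction medium, 8-pt half-log series (top 100 uM), 0.5% DMSO vehicle, duplicates. Readout: APOA5 mRNA by qRT-PCR, housekeeping-normalized; bidirectional fit vs DMSO baseline.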

Read-out in experiment [10]: Apoptosis regulator Bcl-2 (Homo sapiens) (UniProt P10415)
Briefly: LTEA_HepaRG_BCL2: Life Technologies and Expression Analysis (LTEA) Assay for Bcl-2 gene using HepaRG (AID 2283475). The method in brief: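 Plated human HepaRG cells are exposed to test chemicals for 48 h across eight concentrations from 100 uM downward in half-log steps (0.5% DMSO). BCL2 expression is then measured by qRT-PCR with housekeeping normalisation and fitted bidirectionally against vehicle.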

Read-out in experiment [11]: Bcl-2 (BID) gene, BID (gene 637)
Briefly: LTEA_HepaRG_BID: Life Technologies and Expression Analysis (LTEA) Assay for Bcl-2 (BID) gene using HepaRG (AID 2283476). The method in brief: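 Cells are plated, cultured 48 h, switched to serum-free induction medium, then dosed 48 h (100 uM top, half-log steps, 0.5% DMSO). RNA is isolated and BID expression read by qRT-PCR.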

Read-out in another experiment: Caspase-3 (Homo sapiens) (UniProt P42574)
Briefly: LTEA_HepaRG_CASP3: Life Technologies and Expression Analysis (LTEA) Assay for cysteine-aspartic acid protease (CASP3) using HepaRG (AID 2283477). The method in brief: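 HepaRG, 48 h exposure, 8 conc. (top 100 uM, half-log steps, duplicate), 0.5% DMSO vehicle; qRT-PCR of CASP3 transcript, housekeeping-normalised (ACTB/GAPDH/POLR2A); bidirectional curve fit vs DMSO baseline.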

Read-out in experiment [12]: Cytochrome P450 (CYP24A1), CYP24A1 (gene 1591)
Briefly: LTEA_HepaRG_CYP24A1: Life Technologies and Expression Analysis (LTEA) Assay for Cytochrome P450 (CYP24A1) using HepaRG (AID 2283478). The gist of the method:
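qRT-PCR read-out: CYP24A1 transcript levels normalized to three housekeeping genes, bidirectional curve fits against 0.5% DMSO baseline. Human HepaRG cells treated 48 h with chemicals at eight concentrations from 100 uM in half-log steps.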

Read-out in experiment [13]: Cytochrome P450 (CYP1A2), CYP1A2 (gene 1544)
Briefly: LTEA_HepaRG_CYP1A2: Life Technologies and Expression Analysis (LTEA) Assay for Cytochrome P450 (CYP1A2) using HepaRG (AID 2283479). The method in brief: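 HepaRG, 48 h exposure, top 100 uM, half-log 8-pt, 0.5% DMSO vehicle, duplicates. Readout: TaqMan qRT-PCR of CYP1A2 mRNA, housekeeping-normalized (ACTB/GAPDH/POLR2A). Gain/loss fit relative to DMSO baseline.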

Read-out in experiment [14]: Cytochrome P450 (CYP2B6), CYP2B6 (gene 1555)
The experiment can be described thus: LTEA_HepaRG_CYP2B6: Life Technologies and Expression Analysis (LTEA) Assay for Cytochrome P450 (CYP2B6) using HepaRG (AID 2283481). The method in brief: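 Read-out is CYP2B6 mRNA by TaqMan qRT-PCR, normalized to three housekeeping genes and fitted bidirectionally against 0.5% DMSO baseline. Human HepaRG cells received test chemicals for 48 h, top concentration 100 uM, half-log dilutions.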

Read-out in experiment [15]: Cytochrome P450 2C19 (Homo sapiens) (UniProt P33261)
The experiment can be described thus: LTEA_HepaRG_CYP2C19: Life Technologies and Expression Analysis (LTEA) Assay for CYP2C19 using HepaRG (AID 2283482). The method in brief:
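HepaRG, 48 h chemical exposure, 8-pt half-log series from 100 uM in 0.5% DMSO, duplicates. Readout: CYP2C19 mRNA by TaqMan qRT-PCR, housekeeping-normalized. Bidirectional fit vs DMSO baseline; phenobarbital 1mM as induction control.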

Read-out in the next experiment: CYP2C8 (gene 1558)
The experiment can be described thus: LTEA_HepaRG_CYP2C8: Life Technologies and Expression Analysis (LTEA) Assay for CYP2C8 using HepaRG (AID 2283483). The method in brief: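 CYP2C8 expression measured by TaqMan qRT-PCR and normalized to three housekeeping genes. HepaRG cultures were treated for 48 h with an eight-point half-log series topping at 100 uM, vehicle 0.5% DMSO, duplicates; fitted both directions against DMSO.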

Read-out in experiment [16]: ABC Transporter (ABCC2), ABCC2 (gene 1244)
Briefly: LTEA_HepaRG_ABCC2: Life Technologies and Expression Analysis (LTEA) Assay for ABC Transporter (ABCC2) using HepaRG (AID 2283464). The method in brief: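 qRT-PCR (TaqMan, Fluidigm array) read-out of ABCC2 mRNA, normalized to three housekeeping genes. Differentiated HepaRG cells were treated 48 h in serum-free induction medium with 8-point half-log series from 100 uM in 0.5% DMSO; curves fitted bidirectionally relative to DMSO.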

Read-out in experiment [17]: cysteine-aspartic acid protease (CASP8), CASP8 (gene 841)
Briefly: LTEA_HepaRG_CASP8: Life Technologies and Expression Analysis (LTEA) Assay for cysteine-aspartic acid protease (CASP8) using HepaRG (AID 2283480). The gist of the method: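 CASP8 transcript measured by TaqMan qRT-PCR with ACTB/GAPDH/POLR2A normalization, after 48 h chemical exposure of HepaRG cells in serum-free induction medium. Eight concentrations, top 100 uM, half-log steps, 0.5% DMSO vehicle; fits in both directions versus DMSO.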

Apoptosis regulator Bcl-2 (Homo sapiens), sequence (P10415 whole entry, looked up): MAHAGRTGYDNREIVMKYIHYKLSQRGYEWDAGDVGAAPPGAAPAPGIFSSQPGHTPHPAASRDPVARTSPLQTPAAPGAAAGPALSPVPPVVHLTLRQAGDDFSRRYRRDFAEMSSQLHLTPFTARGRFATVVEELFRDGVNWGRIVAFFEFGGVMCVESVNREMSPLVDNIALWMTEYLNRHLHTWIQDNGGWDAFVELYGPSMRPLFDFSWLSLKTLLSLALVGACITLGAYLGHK
Cytochrome P450 2C19 (Homo sapiens), sequence (P33261 whole entry, looked up): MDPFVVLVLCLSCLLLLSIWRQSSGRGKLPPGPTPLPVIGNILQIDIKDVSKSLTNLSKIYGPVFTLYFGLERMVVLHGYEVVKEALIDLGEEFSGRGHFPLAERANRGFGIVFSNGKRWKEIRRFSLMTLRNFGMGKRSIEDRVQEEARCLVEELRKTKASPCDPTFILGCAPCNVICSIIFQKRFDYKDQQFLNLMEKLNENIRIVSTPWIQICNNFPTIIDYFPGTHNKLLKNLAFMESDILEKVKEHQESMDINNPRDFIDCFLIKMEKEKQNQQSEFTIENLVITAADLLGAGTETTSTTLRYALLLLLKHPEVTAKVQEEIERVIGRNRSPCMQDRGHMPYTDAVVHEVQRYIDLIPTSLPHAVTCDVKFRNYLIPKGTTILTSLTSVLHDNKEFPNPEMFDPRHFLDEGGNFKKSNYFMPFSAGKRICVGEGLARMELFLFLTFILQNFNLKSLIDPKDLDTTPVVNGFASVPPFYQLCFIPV
Broad substrate specificity ATP-binding cassette transporter ABCG2 (Homo sapiens), sequence (Q9UNQ0 whole entry, looked up): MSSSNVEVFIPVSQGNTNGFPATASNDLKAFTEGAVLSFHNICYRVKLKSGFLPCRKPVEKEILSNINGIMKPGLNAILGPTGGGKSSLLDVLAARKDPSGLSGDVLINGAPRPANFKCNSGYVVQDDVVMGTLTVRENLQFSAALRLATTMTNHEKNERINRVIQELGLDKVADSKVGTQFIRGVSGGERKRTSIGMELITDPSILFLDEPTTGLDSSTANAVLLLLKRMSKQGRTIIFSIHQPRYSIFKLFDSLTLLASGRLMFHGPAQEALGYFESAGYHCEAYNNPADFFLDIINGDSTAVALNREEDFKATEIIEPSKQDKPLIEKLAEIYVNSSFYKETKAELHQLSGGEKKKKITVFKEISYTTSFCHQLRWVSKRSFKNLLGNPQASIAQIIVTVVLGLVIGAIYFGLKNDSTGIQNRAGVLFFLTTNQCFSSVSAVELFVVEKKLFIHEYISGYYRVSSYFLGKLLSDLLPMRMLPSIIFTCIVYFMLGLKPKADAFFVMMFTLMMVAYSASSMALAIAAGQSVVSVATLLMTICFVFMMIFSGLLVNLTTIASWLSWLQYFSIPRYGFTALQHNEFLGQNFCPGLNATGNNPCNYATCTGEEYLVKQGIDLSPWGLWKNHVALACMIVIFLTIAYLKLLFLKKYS
Caspase-3 (Homo sapiens), sequence (P42574 whole entry, looked up): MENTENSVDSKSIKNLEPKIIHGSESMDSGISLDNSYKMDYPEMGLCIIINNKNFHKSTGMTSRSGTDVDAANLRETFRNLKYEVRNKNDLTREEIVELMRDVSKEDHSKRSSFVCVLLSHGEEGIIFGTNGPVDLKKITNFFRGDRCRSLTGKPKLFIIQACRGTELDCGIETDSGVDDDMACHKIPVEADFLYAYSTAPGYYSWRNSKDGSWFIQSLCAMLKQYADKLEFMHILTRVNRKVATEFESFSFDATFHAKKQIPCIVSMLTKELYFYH

The AC50 is the concentration giving half of the maximal activity seen. Take `CCCCOCCOCCOCc1cc2c(cc1CCC)OCO2`: the AC50 in [1] was 8.84 µM (active); in [8] it was 33.3 µM (active); in experiment [13], 16.5 µM (active); in experiment [14], 2.28 µM (active); in [15], 5.73 µM (active); with CYP2C8 (gene 1558) it was 4.61 µM (active). Also, the outcome in experiment [2], in experiment [3], in [4], in [5], in experiment [6] and in experiment [7] was inactive. Also, the molecule was classed as inactive (with BCL2L11 (gene 10018); in experiment [9]; in experiment [10]; in experiment [11]; in the experiment with Caspase-3 (Homo sapiens); in experiment [12]).

Turning to `CCCN(CCC)C(=O)SCC`, the result in experiment [16], in [1], in experiment [2], in experiment [3], in experiment [4] and in experiment [5] was inactive. For the same molecule, the outcome (in experiment [6]; in experiment [7]; in [8]; with BCL2L11 (gene 10018); in [9]; in experiment [10]) was inactive. Also, the molecule was classed as inactive (with Caspase-3 (Homo sapiens); in [12]; in experiment [13]; in experiment [15]; with CYP2C8 (gene 1558)). The AC50 in [14] was 11.4 µM (active).

Take `CCN(Cc1c(F)cccc1Cl)c1c([N+](=O)[O-])cc(C(F)(F)F)cc1[N+](=O)[O-]`: the AC50 in experiment [16] was 50 µM (active); in experiment [1] it was 20.3 µM (active); in experiment [8], 50 µM (active); in [9] it was 26.7 µM (active); in experiment [13] it was 13.3 µM (active); in [14], 12.7 µM (active). Further, in experiment [15], the half-maximal activity concentration (AC50) was 12.9 µM (active). Besides, the call in experiment [2], in experiment [3], in experiment [4], in experiment [5], in [6] and in experiment [7] was inactive. For the same molecule, the result (in the experiment with BCL2L11 (gene 10018); in experiment [10]; in experiment [11]; with Caspase-3 (Homo sapiens); in [12]; in experiment [17]) was inactive. Further, the outcome with CYP2C8 (gene 1558) was inactive.
